In all, about 39,000 sequences were measured (“fluorescence intensity (a.u.)”: median about 4,300, highest 2% from about 39,000 on). Shown is part of a subset that was picked to be rich in the highest values.

In the experiment the target is T1, OsSMF1 (Oryza sativa, UniProt Q6ZLB0 1-436).
T1 sequence: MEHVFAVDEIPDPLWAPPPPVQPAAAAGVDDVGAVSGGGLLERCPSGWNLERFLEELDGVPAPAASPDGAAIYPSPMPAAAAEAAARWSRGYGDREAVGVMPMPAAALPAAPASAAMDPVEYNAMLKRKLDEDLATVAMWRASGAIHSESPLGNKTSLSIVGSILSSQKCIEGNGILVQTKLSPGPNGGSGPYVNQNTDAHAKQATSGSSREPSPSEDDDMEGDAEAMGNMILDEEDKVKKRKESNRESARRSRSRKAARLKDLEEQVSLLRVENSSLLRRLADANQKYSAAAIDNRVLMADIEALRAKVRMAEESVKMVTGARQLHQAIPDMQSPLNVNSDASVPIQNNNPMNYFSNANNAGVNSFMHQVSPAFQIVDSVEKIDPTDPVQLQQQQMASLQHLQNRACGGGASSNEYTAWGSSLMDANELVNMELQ
In words: protein-binding microarray (RPBM); PBS, 2% BSA, 51.3 ng/ul salmon testes DNA, 50 uM zinc acetate, 200 nM TF, 25 C, 1 h; high values mean tight binding. As to conditions: protein: recombinant; tags: N-terminal polyhistidine and DsRed monomer fusion (pET32a); chain copies: 2; label: CyDye5-dUTP incorporated in the synthesized complementary strand; 3' TTTTT single-stranded linker to array surface; dsDNA, one strand shown. Summed up: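 Per-feature fluorescence intensity (arbitrary units), read on an Axon 4000B scanner, is the binding signal. Transcription factors carrying an N-terminal polyhistidine tag and DsRed fusion were expressed in E. coli BL21-CodonPlus and purified on Ni–NTA. A custom Agilent array, made double-stranded by primer extension with Cy5-dUTP and blocked with 2% BSA, was incubated with 200 nM protein in PBS, 2% BSA, salmon testes DNA and 50 µM zinc acetate at 25 °C for 1 h and then washed.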
For “CGGCGAAGTAGCAAGGGTTGAGTCTGCATCATCAACCAATCGGAGTCACCTAGTGCAG”, the binding signal is 3370 fluorescence intensity (a.u.).

Turning to “ACCTCCCACACCTGTGTCGATCCAGGCAGGCCGAGCGCGACGGAGTCACCTAGTGCAG”, the binding signal was 43400 fluorescence intensity (a.u.).

Consider “ACGCCTCATCTCCAGTCCACGGCTCAACGTCCACGCACACCGGAGTCACCTAGTGCAG”, for which the binding signal was 3490 fluorescence intensity (a.u.).

For “ACAAACGAACAAGACATGAAGCCGATGAGTCCAGCAGAGCCGGAGTCACCTAGTGCAG”, the binding signal is 3170 fluorescence intensity (a.u.).

Take “TCCTTGATCCTTTATTTGATATTTGTTTAGATATATAATTCGGAGTCACCTAGTGCAG”: the binding signal is 37900 fluorescence intensity (a.u.).

On to “ATGACGATGGTTAATCCAAATAACATATTGGCCCGGGTTCCGGAGTCACCTAGTGCAG”, for which the binding signal was 49900 fluorescence intensity (a.u.).

With “GACAAGCTCGGCACCAATCTCCACAGGAGCCGCATCAGGTCGGAGTCACCTAGTGCAG”, the binding signal is 3420 fluorescence intensity (a.u.).

Regarding “CTCTCCCAGCGGTAATGGAGGGCGGTTTTGCTGACGTGGCCGGAGTCACCTAGTGCAG”, the binding signal is 58300 fluorescence intensity (a.u.).

For the sequence “ACGCAGCGGGCCAACTCCAACTCATCCCCAGCCTCCACCACGGAGTCACCTAGTGCAG”, the binding signal is 4360 fluorescence intensity (a.u.).

In the case of “GCAACGGAAGAGATGAGGAGATGACTCGGATGAGCGGAAGCGGAGTCACCTAGTGCAG”, the binding signal is 3180 fluorescence intensity (a.u.).

In the case of “AGATTGCCATCGGACGCAGTAAAACGTGTCACTACCCCACCGGAGTCACCTAGTGCAG”, the binding signal is 7590 fluorescence intensity (a.u.).

In the case of “CAATGCTAGCCGCGCAATCTGCGCGGGCCACCATGCTATTCGGAGTCACCTAGTGCAG”, the binding signal is 3430 fluorescence intensity (a.u.).

Regarding “CATCGAGAGGCTCCCGAGCATGGCCGAGATCGCCGAGGAGCGGAGTCACCTAGTGCAG”, the binding signal was 3500 fluorescence intensity (a.u.).

As to “TCATCTGGTACAAAATATATAGGACATCAATCATGGGGAACGGAGTCACCTAGTGCAG”, the binding signal was 26200 fluorescence intensity (a.u.).

Take “GGGCTGGGGAAAATGATCGACTACTTTTAACCATTTCAGTCGGAGTCACCTAGTGCAG”: the binding signal was 3420 fluorescence intensity (a.u.).

“CCTTCCCTAGGGGCGGAGCCACGTAGCTTGGGCCCCACACCGGAGTCACCTAGTGCAG”: the binding signal is 6430 fluorescence intensity (a.u.).

For “GAGTTACCACGAGATGACACGTAGGATAAAGAGCTTTGAACGGAGTCACCTAGTGCAG”, the binding signal is 8600 fluorescence intensity (a.u.).

Turning to “ATCCAATCTGAGCCGTCCGCTGTACACCGTAGATCTATATCGGAGTCACCTAGTGCAG”, the binding signal was 3450 fluorescence intensity (a.u.).

On to “CGGTCCGGGCGATTTGACCGGTCAAAAGGCGTGGCCACGACGGAGTCACCTAGTGCAG”, for which the binding signal was 3850 fluorescence intensity (a.u.).

As to “TTCTTTCGTTAGTTCACCAAAGATGGGCATTTTACTAAGACGGAGTCACCTAGTGCAG”, the binding signal is 65000 fluorescence intensity (a.u.).

In the case of “TGTGTTCTGCAATGCATAATTGCACCAGTTCTAGTACCTGCGGAGTCACCTAGTGCAG”, the binding signal was 45300 fluorescence intensity (a.u.).

Regarding “GATGGCTATCTGCCCGGGCAAAGTGTACCCTTTTACTGTTCGGAGTCACCTAGTGCAG”, the binding signal is 30800 fluorescence intensity (a.u.).

Take “GGCATAATAGGCCAGCCGTGTAGGCAGAGACACCAGTCGGCGGAGTCACCTAGTGCAG”: the binding signal was 4530 fluorescence intensity (a.u.).

As for “GATGGTAGGTATGCATATGACGCATATCCTACCTGACGGACGGAGTCACCTAGTGCAG”, the binding signal is 3450 fluorescence intensity (a.u.).

Turning to “TCTATAAATATGATGTGGCTATGTACTCAGTACTCACCTGCGGAGTCACCTAGTGCAG”, the binding signal was 6690 fluorescence intensity (a.u.).

Regarding “TGCTATGCATACGACTCAGCTGTCCGACTCATGTATGAATCGGAGTCACCTAGTGCAG”, the binding signal was 3720 fluorescence intensity (a.u.).

In the case of “ACCTTCATTGGATCTGCCTCCCTGCAAGCCTCTGCCTCAACGGAGTCACCTAGTGCAG”, the binding signal is 43300 fluorescence intensity (a.u.).

Regarding “GGCACTATAGATGTTTGGTTTCGCTGACGTGGCATTCTAGCGGAGTCACCTAGTGCAG”, the binding signal is 49000 fluorescence intensity (a.u.).

Regarding “AAAGCCTCGCCGCCATCTCTCTCCACCACCCAAAATTTCTCGGAGTCACCTAGTGCAG”, the binding signal is 35600 fluorescence intensity (a.u.).

With “TTAACCCCGTCACGTCACCTCTCTCTCTCTCTACCGTCTCCGGAGTCACCTAGTGCAG”, the binding signal is 9720 fluorescence intensity (a.u.).

For “CAACTTTGGAAGAACTAAACACAGCATATGACAGTGCAGTCGGAGTCACCTAGTGCAG”, the binding signal is 4130 fluorescence intensity (a.u.).

As for “GTTGAATTCTGTGCGTGTAAGCAGACCTGCATTGCCGTCGCGGAGTCACCTAGTGCAG”, the binding signal was 3170 fluorescence intensity (a.u.).

In the case of “TTTAGATGGCGGTTTTGGCTGACGTGGCGTCTACGTGACGCGGAGTCACCTAGTGCAG”, the binding signal is 30700 fluorescence intensity (a.u.).

In the case of “AATAAGTAGTTGGTGATACGTGTTAGCCACGAGGCATATACGGAGTCACCTAGTGCAG”, the binding signal was 4020 fluorescence intensity (a.u.).

For the sequence “CCAAGTTCGGCTGGTCGCCACGCCACCCATCTCCATCTTCCGGAGTCACCTAGTGCAG”, the binding signal was 4140 fluorescence intensity (a.u.).

Regarding “CTGTAGAACTTGGACCAGCAGCATCAGCAGTAGTAGCAGGCGGAGTCACCTAGTGCAG”, the binding signal is 3140 fluorescence intensity (a.u.).

For the sequence “GTGATCTTTCCACATACAGAGAGAGAGAGAGCTTGGGATTCGGAGTCACCTAGTGCAG”, the binding signal was 40900 fluorescence intensity (a.u.).

As to “CACAACTACGTAGACGGGCGTTTGCGGCCGAAAATTTGACCGGAGTCACCTAGTGCAG”, the binding signal is 3730 fluorescence intensity (a.u.).

As to “ATGTGTAATGACATGACTAGGCATTCCCTTCAGTTAGTCTCGGAGTCACCTAGTGCAG”, the binding signal was 9940 fluorescence intensity (a.u.).

Consider “CAACCTCCGATTTCCAAATCCAGTTGTCTTCTTCTTCCCCCGGAGTCACCTAGTGCAG”, for which the binding signal is 7150 fluorescence intensity (a.u.).

Regarding “AGGGATTATGTGTGTGTAAGATATTTGTGACTAGTTTATTCGGAGTCACCTAGTGCAG”, the binding signal was 3630 fluorescence intensity (a.u.).

Turning to “TAAACATATATGCATGGATGATGTCATGGAAACATGGATTCGGAGTCACCTAGTGCAG”, the binding signal was 4690 fluorescence intensity (a.u.).

Source of the values: PMC7819943, “Rice protein-binding microarrays: a tool to detect cis-acting elements near promoter regions in rice”.
